Laboratory results as given in PubChem BioAssay AID1987 (The Scripps Research Institute Molecular Screening Center, 2009).
The whole screen tested about 320,000 compounds, of which about 560 (0.17%) were called active. Shown is part of a subset that was picked to be rich in actives. A number with no mark means an inactive call.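 Rule for the calls: active = inhibition above the campaign's mean inhibition across all tested compounds plus 3 SD (cut at about 9.5% in these data); inactive = the rest.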

Target: Serine/threonine-protein phosphatase 5 (Homo sapiens) (UniProt P53041)
Assay: PP5 phosphatase inhibitors, primary screen, biochemical, fluorescence (AID 1987);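 note: 0% = DMSO only and 100% = 100 µM cantharidin control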
Conditions: purified PP5c, OMFP substrate fluorescence; at 6.7 µM; stronger effect = higher value

Serine/threonine-protein phosphatase 5 (Homo sapiens), sequence (P53041 whole entry, looked up): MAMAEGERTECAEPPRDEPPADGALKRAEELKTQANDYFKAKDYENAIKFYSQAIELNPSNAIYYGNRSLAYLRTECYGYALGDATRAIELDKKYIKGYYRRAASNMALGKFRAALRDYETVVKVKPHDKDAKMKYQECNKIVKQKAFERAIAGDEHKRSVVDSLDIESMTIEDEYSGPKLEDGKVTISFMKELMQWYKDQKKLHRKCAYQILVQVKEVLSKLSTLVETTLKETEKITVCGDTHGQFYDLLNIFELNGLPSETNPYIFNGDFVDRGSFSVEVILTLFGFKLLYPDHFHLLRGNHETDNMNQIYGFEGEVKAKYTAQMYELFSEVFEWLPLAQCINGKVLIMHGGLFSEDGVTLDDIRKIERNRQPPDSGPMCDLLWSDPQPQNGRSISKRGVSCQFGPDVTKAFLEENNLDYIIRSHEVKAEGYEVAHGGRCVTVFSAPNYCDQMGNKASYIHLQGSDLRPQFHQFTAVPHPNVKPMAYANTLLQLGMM

Point of comparison: `CC1CC(C)(C)n2c(O)c(N=NC(N)=S)c3cccc1c32` (centres undefined), inhibition 3.55%. Against it:
- Cc1cc(C)n(-c2nnc(N3CCN(c4ccccc4)CC3)nn2)n1 — lower, -0.74%
- COCCCNC(=O)C1CC(=O)N(CCc2ccc(F)cc2)C1 (centres undefined) — lower, -1.89%
- CC(C)CCn1cnc2c1c(=O)n(CC(=O)NC(N)=O)c(=O)n2Cc1ccccc1 — lower, 1.52%
- COc1ccc2c(c1)C(=O)Nc1cc(Cl)ccc1N2 — lower, -0.62%
- CC(C)CN(C(=O)Cn1c(=O)cnc2ccccc21)C1CCS(=O)(=O)C1 (centres undefined) — lower, -1.01%
- COc1ccc(S(=O)(=O)N2CCN(C(=O)c3cc(C)oc3C)CC2)cc1 — lower, 0.44%
- CCCCn1c(N)c(N(CCC(C)C)C(=O)COC(=O)c2cccnc2OCC)c(=O)[nH]c1=O — lower, 0.18%
- CC(=O)Nc1ccccc1OC(C)C(=O)N1CCC(C)CC1 (centres undefined) — lower, -1.03%
- Nc1nnc(SCC(=O)OCc2ccc(Cl)c(Cl)c2)s1 — lower, 1.15%
- CCN1C(=O)[C@H]2[C@@H](c3ccc(SC4CCCCC4)c(OC)c3)N[C@@](Cc3ccccc3)(C(=O)OC)[C@H]2C1=O — lower, 2.69%
- CC(C)Oc1ccc(C(CC(=O)N2CCOCC2)C(C)C)cc1 (centres undefined) — lower, 0.66%
- Cc1cccc(N(C(=O)c2csnn2)C(C(=O)NCc2ccccc2)c2ccncc2)c1 (centres undefined) — lower, 1.82%
- Cn1cnnc1Sc1ccc(S(C)(=O)=O)cc1[N+](=O)[O-] — lower, -0.46%
- CCOC(=O)c1cnc(COc2ccccc2Cl)[nH]c1=O — lower, -1.14%
- Cn1ccnc1SCC(=O)Nc1ccc2c(c1)OCCO2 — lower, 2.87%
- COc1ccc(Cl)cc1C(=O)Nc1ccc(N(C)C(C)=O)cc1 — lower, 0.43%
- COc1cccc(OC)c1CN(C)C(=O)c1cnccc1C(F)(F)F — lower, 0.42%
- COc1ccccc1NC(=O)COC(=O)COc1ccccc1F — lower, 2.17%
- CC(C)c1cc(CN2CCOCC2)cc(C(C)C)c1O — lower, 1.58%
- CN(C)c1ccc(C(CC(=O)O)C(=O)O)cc1 (centres undefined) — lower, 0.86%
- CCN(CC)c1nc(-c2ccccc2)cc(C(F)(F)F)c1C#N — lower, 0.13%
- O=C(Cc1ccccc1Cl)N1CCOCC1 — lower, -1.76%
- CN(C(=O)Nc1ccc(Cl)cc1)n1cnc2ccccc2c1=O — lower, -2.44%
- CC(C)(C)c1cc[n+](-c2[nH]c(=O)sc2/C=N/N=C(\[O-])c2ccccc2)cc1 — lower, -0.11%
- O=C(CSc1ncnc2sccc12)N1CCN(C(=O)c2cccs2)CC1 — lower, 0.16%
- CCC(C)Sc1nc(C)nc2c1c(=O)n(C)c(=O)n2C (centres undefined) — lower, 2.18%
- CCn1c(C)nc2c1C(=O)c1ccccc1C2=O — lower, -1.27%
- CCc1nnc(NC(=O)c2cc(S(=O)(=O)N3CCCCC3)ccc2C)s1 — lower, 3.35%
- O=S1(=O)CC/C(=N\Nc2ccc(F)cc2)c2ccsc21 — lower, 1.6%
- O=Cc1cn(-c2ccccc2)nc1-c1ccccn1 — lower, 0.89%
- C=CCc1ccccc1OCC(O)CN1CCN(CCO)CC1 (centres undefined) — lower, 0.89%
- O=C(NCCCN1CCOCC1)c1ccc2c(c1)N(Cc1cccc(F)c1)C(=O)c1ccccc1S2 — lower, -0.03%
- CN1CCN(CCCNC(=O)c2ccc(/C=C3\Oc4ccccc4N(Cc4ccc(Cl)cc4)C3=O)cc2)CC1 — higher, 4.83%
- COc1ccc(CNc2c(CO)cnc3c2cnn3C)cc1 — lower, 0.82%
- CC(C(=O)c1ccc(-c2ccccc2)cc1)[n+]1cccc(Br)c1 (centres undefined) — lower, 0.21%

With `COc1cc(C(F)(F)F)c(C(=O)N(C)c2ccc(Cl)cc2)cn1` the inhibition was 11.3% (active).
For `Oc1c(C(c2ccccn2)N2CCOCC2)ccc2cccnc12` (centres undefined), the inhibition was 11.2% (active).
With `CCN1CCN(CCNC(=O)c2ccc(/C=C3/Sc4ccccc4N(Cc4cccc(C)c4)C3=O)cc2)CC1` the inhibition was 10.1% (active).
